Laboratory results as given in the supplement of paper PMC11732987, “Enantioselective OTUD7B fragment discovery through chemoproteomics screening and high-throughput optimisation” (Communications Chemistry, 2025).

What was measured:
Assay in all cases: log2 ratio of Biotin-Ahx-Ub-VS probe labelling (fragment/DMSO); higher = less target engagement (more negative = stronger competition), active = hit call of the paper (q ≤ 0.05, log2 ratio ≤ -1)
Conditions in all cases: compound concentration: 200 uM; treatment time: 3 h
USP34 = USP34 (UniProt Q70CQ2)
Procedure, shortened: (§1)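 The table lists average log2 ratios of fragment over vehicle, from an unpaired t-test on global-median-normalised Spectronaut label-free quantities. Proteins with ≥2 unique peptides were used. Samples were HEK293T lysate (495 µg) treated in triplicate with fragment at 200 µM or vehicle for 3 h, then with Biotin-Ahx-Ub-VS (0.5 µM final) for 1 h, with labelled DUBs NeutrAvidin-enriched and run by diaPASEF LC-MS/MS.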

USP36 = biological target: T1, USP36 (UniProt Q9P275)
T1 sequence (whole entry): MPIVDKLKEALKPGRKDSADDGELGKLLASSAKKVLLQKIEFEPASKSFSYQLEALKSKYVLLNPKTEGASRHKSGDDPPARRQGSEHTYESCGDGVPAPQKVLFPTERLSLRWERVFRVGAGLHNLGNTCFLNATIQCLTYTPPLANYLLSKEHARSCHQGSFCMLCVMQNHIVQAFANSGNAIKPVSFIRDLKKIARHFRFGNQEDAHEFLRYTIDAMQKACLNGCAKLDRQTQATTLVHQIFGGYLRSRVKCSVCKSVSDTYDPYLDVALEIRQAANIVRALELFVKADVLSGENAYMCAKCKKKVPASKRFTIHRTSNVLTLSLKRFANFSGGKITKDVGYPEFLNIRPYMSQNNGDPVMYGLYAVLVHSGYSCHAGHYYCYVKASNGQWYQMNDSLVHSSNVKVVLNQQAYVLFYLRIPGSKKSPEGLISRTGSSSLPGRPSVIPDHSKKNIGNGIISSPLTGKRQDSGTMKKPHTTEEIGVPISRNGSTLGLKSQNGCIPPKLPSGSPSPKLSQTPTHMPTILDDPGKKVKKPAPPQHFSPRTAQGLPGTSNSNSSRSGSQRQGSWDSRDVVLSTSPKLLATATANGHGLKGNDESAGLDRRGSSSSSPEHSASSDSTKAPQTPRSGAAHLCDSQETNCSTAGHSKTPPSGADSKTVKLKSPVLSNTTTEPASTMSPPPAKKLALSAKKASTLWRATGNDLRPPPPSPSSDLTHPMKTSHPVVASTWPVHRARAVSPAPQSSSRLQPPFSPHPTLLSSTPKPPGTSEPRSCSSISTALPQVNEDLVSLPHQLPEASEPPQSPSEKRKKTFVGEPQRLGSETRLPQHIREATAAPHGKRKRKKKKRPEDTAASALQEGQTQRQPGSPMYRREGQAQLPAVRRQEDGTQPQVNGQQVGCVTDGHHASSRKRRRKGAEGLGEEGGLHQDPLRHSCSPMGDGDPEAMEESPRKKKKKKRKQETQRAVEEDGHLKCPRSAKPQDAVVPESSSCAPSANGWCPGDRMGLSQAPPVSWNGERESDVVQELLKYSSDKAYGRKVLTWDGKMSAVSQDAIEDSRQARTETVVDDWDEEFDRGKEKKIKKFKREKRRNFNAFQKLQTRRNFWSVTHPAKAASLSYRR
Procedure, shortened: as §1

USP38 = biological target: T2, USP38 (UniProt Q8NB14)
T2 sequence (whole entry): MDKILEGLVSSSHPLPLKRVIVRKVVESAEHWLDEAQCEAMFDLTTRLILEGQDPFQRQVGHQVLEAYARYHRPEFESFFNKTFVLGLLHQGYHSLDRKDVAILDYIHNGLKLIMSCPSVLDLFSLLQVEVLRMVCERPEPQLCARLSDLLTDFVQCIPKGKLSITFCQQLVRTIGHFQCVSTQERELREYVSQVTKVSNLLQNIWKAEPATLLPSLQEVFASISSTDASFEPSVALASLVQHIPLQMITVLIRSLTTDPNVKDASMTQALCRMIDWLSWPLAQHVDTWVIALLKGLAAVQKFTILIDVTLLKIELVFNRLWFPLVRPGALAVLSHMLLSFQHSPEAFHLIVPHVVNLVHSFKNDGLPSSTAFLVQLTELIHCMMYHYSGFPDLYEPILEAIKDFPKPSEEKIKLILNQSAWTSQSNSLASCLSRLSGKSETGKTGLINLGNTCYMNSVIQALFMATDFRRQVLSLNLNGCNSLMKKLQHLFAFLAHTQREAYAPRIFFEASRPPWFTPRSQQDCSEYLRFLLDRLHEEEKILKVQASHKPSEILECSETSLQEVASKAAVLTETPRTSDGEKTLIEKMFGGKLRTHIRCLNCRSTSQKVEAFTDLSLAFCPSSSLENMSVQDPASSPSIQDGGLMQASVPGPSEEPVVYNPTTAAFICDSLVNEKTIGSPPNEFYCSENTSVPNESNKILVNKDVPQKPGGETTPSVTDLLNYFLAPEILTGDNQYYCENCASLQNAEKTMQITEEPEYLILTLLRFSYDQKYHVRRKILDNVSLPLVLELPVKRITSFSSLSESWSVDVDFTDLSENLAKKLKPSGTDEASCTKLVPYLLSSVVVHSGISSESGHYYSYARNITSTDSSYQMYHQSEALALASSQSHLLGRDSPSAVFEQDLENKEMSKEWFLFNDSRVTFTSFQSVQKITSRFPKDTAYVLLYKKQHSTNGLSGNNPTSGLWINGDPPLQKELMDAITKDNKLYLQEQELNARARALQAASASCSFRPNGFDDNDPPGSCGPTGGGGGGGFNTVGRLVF
Procedure, shortened: as §1

USP39 = biological target: T3, USP39 (UniProt Q53GS9)
T3 sequence (whole entry): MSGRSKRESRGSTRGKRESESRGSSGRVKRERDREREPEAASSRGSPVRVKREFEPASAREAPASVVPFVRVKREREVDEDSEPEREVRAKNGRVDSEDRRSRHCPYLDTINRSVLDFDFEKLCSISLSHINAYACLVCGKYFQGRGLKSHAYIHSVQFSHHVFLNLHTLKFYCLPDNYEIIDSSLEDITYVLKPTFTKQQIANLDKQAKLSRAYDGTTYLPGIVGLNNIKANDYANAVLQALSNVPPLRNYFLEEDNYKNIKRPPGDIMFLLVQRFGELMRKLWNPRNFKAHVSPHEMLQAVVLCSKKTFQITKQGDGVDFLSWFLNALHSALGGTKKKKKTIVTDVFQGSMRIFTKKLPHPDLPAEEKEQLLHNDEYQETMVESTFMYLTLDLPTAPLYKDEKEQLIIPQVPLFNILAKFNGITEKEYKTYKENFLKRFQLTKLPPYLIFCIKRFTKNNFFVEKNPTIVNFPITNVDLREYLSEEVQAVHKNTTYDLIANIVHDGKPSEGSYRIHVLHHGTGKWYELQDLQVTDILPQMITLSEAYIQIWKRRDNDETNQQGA
Procedure, shortened: as §1

USP4 = biological target: T4, USP4 (UniProt Q13107)
T4 sequence (whole entry): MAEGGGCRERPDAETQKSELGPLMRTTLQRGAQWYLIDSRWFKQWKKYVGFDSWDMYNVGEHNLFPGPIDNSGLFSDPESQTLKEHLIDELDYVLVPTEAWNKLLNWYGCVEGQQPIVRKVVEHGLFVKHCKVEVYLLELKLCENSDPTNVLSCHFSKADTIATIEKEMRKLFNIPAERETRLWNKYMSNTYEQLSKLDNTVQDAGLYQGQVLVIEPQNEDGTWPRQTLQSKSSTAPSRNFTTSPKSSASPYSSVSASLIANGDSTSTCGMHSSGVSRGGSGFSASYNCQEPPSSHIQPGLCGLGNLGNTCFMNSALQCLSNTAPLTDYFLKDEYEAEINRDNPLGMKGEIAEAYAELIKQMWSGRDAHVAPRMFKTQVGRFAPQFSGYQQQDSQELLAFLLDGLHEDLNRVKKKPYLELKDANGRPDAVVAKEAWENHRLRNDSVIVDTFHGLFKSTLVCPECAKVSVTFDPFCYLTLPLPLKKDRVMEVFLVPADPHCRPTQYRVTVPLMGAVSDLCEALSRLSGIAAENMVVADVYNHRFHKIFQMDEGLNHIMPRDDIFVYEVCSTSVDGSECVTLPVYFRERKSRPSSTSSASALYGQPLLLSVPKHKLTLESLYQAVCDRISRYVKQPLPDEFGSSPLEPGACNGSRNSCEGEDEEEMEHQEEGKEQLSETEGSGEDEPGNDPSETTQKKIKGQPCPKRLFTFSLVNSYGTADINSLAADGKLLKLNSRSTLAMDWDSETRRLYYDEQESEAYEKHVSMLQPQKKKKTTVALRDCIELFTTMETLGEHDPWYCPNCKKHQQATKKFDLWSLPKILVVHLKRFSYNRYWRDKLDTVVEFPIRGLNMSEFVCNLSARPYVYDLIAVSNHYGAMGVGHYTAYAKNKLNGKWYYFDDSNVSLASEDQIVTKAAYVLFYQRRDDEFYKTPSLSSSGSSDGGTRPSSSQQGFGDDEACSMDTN
Procedure, shortened: as §1

Measured: log2 ratio of Biotin-Ahx-Ub-VS probe labelling

USP34, sequence (Q70CQ2 whole entry, the tested form may be a part): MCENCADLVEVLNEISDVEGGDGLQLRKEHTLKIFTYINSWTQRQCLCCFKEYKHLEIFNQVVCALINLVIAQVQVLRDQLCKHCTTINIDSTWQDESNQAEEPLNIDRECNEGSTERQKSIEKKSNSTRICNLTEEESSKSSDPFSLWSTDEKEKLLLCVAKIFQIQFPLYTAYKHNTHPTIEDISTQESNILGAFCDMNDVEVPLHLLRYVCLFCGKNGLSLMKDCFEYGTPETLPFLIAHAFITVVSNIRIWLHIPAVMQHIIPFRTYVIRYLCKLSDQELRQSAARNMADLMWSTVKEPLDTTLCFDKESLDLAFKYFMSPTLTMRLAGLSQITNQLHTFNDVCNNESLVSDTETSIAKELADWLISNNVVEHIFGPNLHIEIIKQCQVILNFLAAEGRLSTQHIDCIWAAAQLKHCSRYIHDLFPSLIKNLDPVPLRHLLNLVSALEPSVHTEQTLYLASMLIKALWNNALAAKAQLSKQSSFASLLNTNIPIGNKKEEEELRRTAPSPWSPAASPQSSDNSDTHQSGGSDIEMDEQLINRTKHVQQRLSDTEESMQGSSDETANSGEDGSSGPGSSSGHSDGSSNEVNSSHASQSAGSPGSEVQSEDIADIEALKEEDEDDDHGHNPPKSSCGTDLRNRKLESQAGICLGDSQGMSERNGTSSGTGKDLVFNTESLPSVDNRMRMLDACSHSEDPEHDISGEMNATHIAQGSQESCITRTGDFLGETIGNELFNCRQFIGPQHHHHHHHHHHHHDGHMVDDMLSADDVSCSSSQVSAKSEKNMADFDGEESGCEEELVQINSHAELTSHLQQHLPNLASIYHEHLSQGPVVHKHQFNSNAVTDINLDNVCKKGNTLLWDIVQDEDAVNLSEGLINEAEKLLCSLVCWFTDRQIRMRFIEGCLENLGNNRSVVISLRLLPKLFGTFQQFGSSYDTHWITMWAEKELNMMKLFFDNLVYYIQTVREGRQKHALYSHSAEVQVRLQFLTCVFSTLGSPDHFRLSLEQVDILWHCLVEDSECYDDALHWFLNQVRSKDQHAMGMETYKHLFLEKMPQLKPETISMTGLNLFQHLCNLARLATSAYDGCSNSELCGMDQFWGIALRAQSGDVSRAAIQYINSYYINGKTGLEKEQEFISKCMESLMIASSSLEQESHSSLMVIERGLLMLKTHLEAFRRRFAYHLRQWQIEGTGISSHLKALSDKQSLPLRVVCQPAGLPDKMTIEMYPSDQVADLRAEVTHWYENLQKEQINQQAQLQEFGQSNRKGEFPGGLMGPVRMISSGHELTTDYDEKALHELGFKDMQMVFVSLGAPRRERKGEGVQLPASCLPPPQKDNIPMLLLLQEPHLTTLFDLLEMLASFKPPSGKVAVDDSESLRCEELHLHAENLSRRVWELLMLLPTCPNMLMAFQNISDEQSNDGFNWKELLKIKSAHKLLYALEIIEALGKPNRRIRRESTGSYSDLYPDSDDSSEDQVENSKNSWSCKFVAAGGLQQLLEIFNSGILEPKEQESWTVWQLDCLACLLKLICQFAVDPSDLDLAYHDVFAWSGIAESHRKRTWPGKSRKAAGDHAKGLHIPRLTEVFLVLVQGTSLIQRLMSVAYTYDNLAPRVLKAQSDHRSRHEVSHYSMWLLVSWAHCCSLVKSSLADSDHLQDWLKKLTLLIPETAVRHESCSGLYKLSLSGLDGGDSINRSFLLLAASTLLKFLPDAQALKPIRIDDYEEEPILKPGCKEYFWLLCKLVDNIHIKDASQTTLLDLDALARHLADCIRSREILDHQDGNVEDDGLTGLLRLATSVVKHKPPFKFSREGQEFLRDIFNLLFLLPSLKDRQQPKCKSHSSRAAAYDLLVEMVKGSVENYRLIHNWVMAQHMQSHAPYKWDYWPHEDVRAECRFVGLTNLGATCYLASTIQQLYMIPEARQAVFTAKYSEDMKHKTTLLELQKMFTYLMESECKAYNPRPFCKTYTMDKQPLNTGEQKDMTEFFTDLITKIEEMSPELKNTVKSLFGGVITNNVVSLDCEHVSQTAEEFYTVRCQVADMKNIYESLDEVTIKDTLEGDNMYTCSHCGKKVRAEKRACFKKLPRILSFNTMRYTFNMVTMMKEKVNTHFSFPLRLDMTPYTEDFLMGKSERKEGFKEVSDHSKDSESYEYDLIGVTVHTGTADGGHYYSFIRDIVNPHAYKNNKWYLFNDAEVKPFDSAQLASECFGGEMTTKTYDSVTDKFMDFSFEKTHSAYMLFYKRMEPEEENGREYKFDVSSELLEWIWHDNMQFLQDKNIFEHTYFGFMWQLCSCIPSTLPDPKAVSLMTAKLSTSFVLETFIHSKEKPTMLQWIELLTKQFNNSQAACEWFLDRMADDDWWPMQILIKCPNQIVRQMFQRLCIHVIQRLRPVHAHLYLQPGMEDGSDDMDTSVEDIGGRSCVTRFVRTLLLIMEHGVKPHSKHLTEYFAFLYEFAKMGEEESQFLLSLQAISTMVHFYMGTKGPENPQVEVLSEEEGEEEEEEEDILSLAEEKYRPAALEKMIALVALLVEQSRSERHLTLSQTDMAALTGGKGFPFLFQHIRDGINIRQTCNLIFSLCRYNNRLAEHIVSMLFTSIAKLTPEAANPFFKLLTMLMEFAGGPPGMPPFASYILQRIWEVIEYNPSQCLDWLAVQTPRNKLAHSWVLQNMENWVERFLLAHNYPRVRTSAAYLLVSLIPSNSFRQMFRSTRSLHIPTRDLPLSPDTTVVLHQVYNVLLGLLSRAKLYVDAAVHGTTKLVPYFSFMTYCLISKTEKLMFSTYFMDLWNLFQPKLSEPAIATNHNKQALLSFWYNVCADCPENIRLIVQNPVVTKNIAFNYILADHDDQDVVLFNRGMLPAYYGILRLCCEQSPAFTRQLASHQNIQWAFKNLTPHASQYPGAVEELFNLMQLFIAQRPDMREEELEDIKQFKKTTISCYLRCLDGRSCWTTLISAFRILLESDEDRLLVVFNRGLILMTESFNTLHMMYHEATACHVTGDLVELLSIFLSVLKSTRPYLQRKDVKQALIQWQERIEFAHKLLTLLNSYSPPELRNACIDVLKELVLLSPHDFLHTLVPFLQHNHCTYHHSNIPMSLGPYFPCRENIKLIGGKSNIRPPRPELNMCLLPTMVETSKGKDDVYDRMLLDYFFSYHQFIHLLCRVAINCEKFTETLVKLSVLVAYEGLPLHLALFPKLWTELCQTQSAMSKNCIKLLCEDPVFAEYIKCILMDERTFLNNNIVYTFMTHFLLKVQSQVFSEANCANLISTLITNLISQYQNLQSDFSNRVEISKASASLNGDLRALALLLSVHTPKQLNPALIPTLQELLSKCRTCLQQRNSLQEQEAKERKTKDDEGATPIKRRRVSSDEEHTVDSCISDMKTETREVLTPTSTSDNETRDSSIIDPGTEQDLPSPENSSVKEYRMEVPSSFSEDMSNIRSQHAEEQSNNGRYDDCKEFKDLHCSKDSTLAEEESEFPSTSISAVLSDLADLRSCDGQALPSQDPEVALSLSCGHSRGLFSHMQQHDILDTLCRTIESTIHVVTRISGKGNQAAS

O=C(CCl)N1CCC(c2ccn[nH]2)C1 (stereo not given)
inactive: USP34 0.0363 | USP36 -0.353 | USP38 -0.148 | USP39 0.00596 | USP4 -0.113
